Experimental data reported in the supplement of paper PMC12636033.
± gives the standard deviation of the averaged measurements. Over roughly 33,000 sequences, “E-score (rank enrichment, -0.5 to 0.5)” has its median near -0.0028; the highest 2% begin near 0.23. The full list was thinned out, with the highest values kept by preference.

Test system: 2Sb-muMax20 (muMax20 with two 1,3-bis(methyl)benzene Cys staples, A13C/A17C and Q88C/A92C, C-terminal Lys)
Experiment: PBM 8-mer E-score (E-score (rank enrichment, -0.5 to 0.5)); higher = stronger preferential binding
Procedure: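 Protein binding microarray (universal PBM chip covering all 10-mers in fixed probe flanks) with chemically synthesized human Max(13-93) bHLH-LZ analogs (not full-length Max) bearing noncanonical residues (hArg, Tha, Aib, Nle at 65) and aromatic Cys staples. Read-out per 8-mer (and its reverse complement): E-score (rank-based enrichment, -0.5 to 0.5) and Z-score of median probe intensity.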

Row | Sequence | PBM 8-mer E-score
1 | GCGTGCAC | 0.164 ± 0.039
2 | ATTCTGCG | -0.00613 ± 0.071
3 | CCACGTGC | 0.376 ± 0.054
4 | AGACCCCC | -0.382 ± 0.044
5 | TAAGTTCA | -0.0564 ± 0.0074
6 | TATCAAGA | 0.188 ± 0.043
7 | GCGCATAC | 0.0299 ± 0.0056
8 | ACCCGCCT | 0.0215 ± 0.042
9 | AAACGTGG | 0.0929 ± 0.011
10 | GCACGTGA | 0.241 ± 0.026
11 | AACATAAC | 0.202 ± 0.012
12 | ATTATATA | 0.185 ± 0.047
13 | ATACTTTG | 0.18 ± 0.031
14 | ATAGTGCG | 0.0132 ± 0.011
15 | GGAGAGAA | -0.0248 ± 0.093
16 | AGCGATCG | 0.235 ± 0.0084
17 | ACCACGTC | -0.01627 ± 2.1e-05
18 | ATATTATG | 0.277 ± 0.026
19 | AATATCGT | 0.091 ± 0.0052
20 | CACCTCAA | -0.0623 ± 0.06
21 | ATGGCCAT | 0.238 ± 0.048
22 | TCACACCA | 0.0297 ± 0.027
23 | CAAAATAG | 0.0583 ± 0.12
24 | CTGTTTTA | 0.24 ± 0.013
25 | ATCACGTC | 0.0586 ± 0.042

Row | Sequence | PBM 8-mer E-score
26 | GATGAAAC | 0.0586 ± 0.022
27 | AGGGGATA | 0.303 ± 0.046
28 | GTCTTCTA | 0.00543 ± 0.00074
29 | GGAATGTA | 0.0875 ± 0.012
30 | GAAGTTGC | -0.202 ± 0.021
31 | GCACGTGC | 0.4793 ± 0.0038
32 | GGCGGGGA | 0.403 ± 0.025
33 | TATGCAAA | 0.0419 ± 0.0014
34 | GTATATAA | 0.119 ± 0.015
35 | AGTGTGCA | 0.127 ± 0.052
36 | GCATTATA | 0.14 ± 0.041
37 | GCTATATA | 0.173 ± 0.019
38 | ACTACGTC | 0.0847 ± 0.0011
39 | AGAAACAA | 0.252 ± 0.0078
40 | AGGCGAGG | 0.0445 ± 0.00056
41 | GTTAAATA | 0.23 ± 0.023
42 | GGCGCGAC | -0.163 ± 0.064
43 | AACCCTTC | 0.11 ± 0.054
44 | AACCCCAC | 0.177 ± 0.082
45 | ATATAACC | 0.16 ± 0.041
46 | AACCCCCA | -0.318 ± 0.021
47 | ATCTTAAA | 0.0723 ± 0.05
48 | GACCAGAC | -0.231 ± 0.026
49 | AGCATAAG | 0.0893 ± 0.055
50 | TACTATAA | 0.239 ± 0.017

Row | Sequence | PBM 8-mer E-score
51 | CAATAGGG | 0.0594 ± 0.051
52 | ACCACCCA | 0.073 ± 0.062
53 | TAAGGCTA | 0.0712 ± 0.066
54 | AATCCCCG | 0.0673 ± 0.076
55 | CTAGTAAA | 0.11 ± 0.069
56 | AGACTGCC | -0.138 ± 0.008
57 | CGTATTTA | 0.2434 ± 0.0022
58 | ACATCCTC | 0.028 ± 0.067
59 | ACCCCTCA | 0.307 ± 0.0085
60 | GCACGTAC | 0.0889 ± 0.026
61 | CTATGAAA | 0.122 ± 0.039
62 | CGGACTCA | -0.147 ± 0.028
63 | ATACGTAC | 0.16 ± 0.0041
64 | AGACAATG | -0.0359 ± 0.045
65 | CTATACTA | 0.169 ± 0.015
66 | CGGGGTAA | 0.19 ± 0.055
67 | ATAATTTG | 0.132 ± 0.036
68 | ATCAGCCC | 0.231 ± 0.03
69 | GTTCGTAA | -0.00989 ± 0.0088
70 | CCTATAGG | 0.0292 ± 0.035
71 | AAAGTGCA | 0.0798 ± 0.0049
72 | ACGTGCAT | 0.199 ± 0.0073
73 | GGTGGGGA | 0.302 ± 0.032
74 | GACCAGCA | 0.0345 ± 0.019
75 | GTATTAGA | 0.201 ± 0.063

Row | Sequence | PBM 8-mer E-score
76 | CACACATA | 0.00584 ± 0.1
77 | ATAAAGTA | 0.166 ± 0.053
78 | GACTGTCC | -0.111 ± 0.073
79 | ATCGTCCG | -0.149 ± 0.027
80 | ACACCGGG | -0.119 ± 0.096
81 | CACCAGAA | -0.00913 ± 0.061
82 | ATAAGTTA | 0.241 ± 0.01
83 | CAACAGAC | 0.0401 ± 0.00088
84 | CACCTCTG | -0.0833 ± 0.03
85 | CACATGTA | 0.338 ± 0.0074
86 | GAAATACA | -0.0423 ± 0.015
87 | CGACGATA | -0.0378 ± 0.027
88 | CGCAAACG | -0.0619 ± 0.011
89 | ACTGGCAG | -0.182 ± 0.042
90 | CAACCTGA | -0.0727 ± 0.068
91 | AGTAGAAT | 0.192 ± 0.0085
92 | AAGCTTCT | 0.104 ± 0.092
93 | ATTTGGGG | 0.267 ± 0.0073
94 | CAGAGAGA | -0.0625 ± 0.011
95 | GCCGCCCC | 0.0256 ± 0.14
96 | CGACCAAG | -0.128 ± 0.0088
97 | CAAGGCAC | 0.0684 ± 0.076
98 | CCCCGTAA | 0.276 ± 0.014
99 | AACGAGAA | 0.238 ± 0.04
100 | AACGTGGT | 0.224 ± 0.05

Row | Sequence | PBM 8-mer E-score
101 | CTAATTAC | 0.139 ± 0.051
102 | ACACAACG | 0.0437 ± 0.0021
103 | GGGGTCAA | 0.109 ± 0.11
104 | ATGCGAGA | -0.0394 ± 0.1
105 | GATTCCCA | -0.109 ± 0.031
106 | AATAAATT | 0.271 ± 0.019
107 | CCGTAGAG | -0.0843 ± 0.033
108 | AATATACA | 0.264 ± 0.02
109 | ATTCATAG | 0.0979 ± 0.039
110 | AATAGCAT | 0.262 ± 0.023
111 | CCATCATA | 0.155 ± 0.017
112 | ATAGATAG | 0.204 ± 0.051
113 | CATAATAA | 0.123 ± 0.049
114 | AGGCCACT | 0.129 ± 0.0082
115 | CACGTGTC | 0.366 ± 0.032
116 | TCCGGGAA | -0.184 ± 0.07
117 | AGAGCCAT | -0.0498 ± 0.022
118 | GGGGCGTA | 0.15 ± 0.08
119 | AATTTAAA | 0.0161 ± 0.022
120 | ACAACCAC | 0.076 ± 0.093
121 | ATCTAGGG | 0.171 ± 0.013
122 | AACAATTG | 0.143 ± 0.022
123 | ACGCGCGT | 0.3355 ± 0.0029
124 | GTCCGACA | -0.0883 ± 0.025
125 | AAGGTCTA | -0.00279 ± 0.068

Row | Sequence | PBM 8-mer E-score
126 | CTTCATAC | 0.0955 ± 0.029
127 | GCAGCACC | -0.116 ± 0.057
128 | CTATTACA | 0.14 ± 0.041
129 | AGGGGCAT | 0.272 ± 0.028
130 | AGGGAAAT | 0.264 ± 0.019
131 | AACCGATC | -0.0993 ± 0.0093
132 | GCATGTTA | 0.165 ± 0.072
133 | GCACGCAA | -0.108 ± 0.043
134 | AAACATAG | 0.0193 ± 0.016
135 | GACCCCAC | 0.0665 ± 0.09
136 | AATTACCC | 0.286 ± 0.012
137 | TCGGACGA | -0.0961 ± 0.011
138 | CACCCCCA | -0.148 ± 0.025
139 | CGGGAGGC | -0.24 ± 0.032
140 | CATCGGAC | -0.165 ± 0.033
141 | CACGTGTA | 0.3871 ± 0.0038
142 | ACTATAGC | -0.0113 ± 0.072
143 | GAAGTGCA | 0.122 ± 0.077
144 | GTTTTGTA | 0.279 ± 0.035
145 | ATTCTTCA | 0.00503 ± 0.029
146 | CTCCCGCA | 0.0448 ± 0.016
147 | CAGGTCCG | -0.237 ± 0.054
148 | CAAGGGAA | -0.0769 ± 0.018
149 | TATGAATA | 0.211 ± 0.052
150 | AATCACAA | 0.166 ± 0.021

Row | Sequence | PBM 8-mer E-score
151 | ACGCGCGC | 0.1365 ± 0.00093
152 | ATTAGGTG | 0.199 ± 0.0049
153 | GAAGGTAA | 0.0664 ± 0.084
154 | ACGTGTTC | 0.103 ± 0.017
155 | TAACACAA | 0.232 ± 0.058
156 | AACGATTG | -0.048 ± 0.0011
157 | AGCGAATC | 0.0438 ± 0.019
158 | AGCCAACC | 0.106 ± 0.0086
159 | ACCCCAGT | 0.336 ± 0.028
160 | AGGGGGTG | -0.116 ± 0.099
161 | TCGAAAGA | 0.0439 ± 0.024
162 | CATAATAG | 0.258 ± 0.0042
163 | ACTAGTAG | 0.113 ± 0.013
164 | GACTCAGA | -0.115 ± 0.064
165 | ACCGCTTC | -0.17 ± 0.019
166 | AGATTATG | -0.0162 ± 0.068
167 | CGAGGCCC | -0.00116 ± 0.04
168 | GCGCGCGA | 0.0594 ± 0.082
169 | ATCATGAA | 0.1293 ± 0.00082
170 | GCACGTCC | -0.139 ± 0.095
171 | ACTTACTA | 0.258 ± 0.042
172 | AGCCGCGG | -0.23908 ± 0.00016
